Out of some 48,000 compounds screened, about 13,000 (27%) showed an effect of 50% or more. This is one part of the list.
system: Wolbachia pipientis; experiment: Anti-Wolbachia Cell-Based Screen; type: functional; parameters: scale not given: in the data most compounds retested in dose-response had high values; conditions: 5 µM

Row | SMILES | Percent Effect [%]
1 | CC(c1cccc(O)c1)N(C)S(N)(=O)=O (stereo not given) | 16.66
2 | COC[C@H]1CNC(=O)[C@@H]2CCN(Cc3cccc(C)n3)CC[C@H]12 | -1.462
3 | Cc1cn2c(=O)c(-c3ccnc(N(C)C4CCCCC4)n3)cnc2s1 | 84.88
4 | COc1ccc(CNC(=O)c2ccc(Br)cn2)cc1 | -6.814
5 | Cc1ccc(Oc2ncccc2CNC(=O)NC2CCCCC2)cn1 | -14.6
6 | Cc1ccc(N2CCC3(CN(Cc4ccncc4)CCC3(F)F)C2)nn1.O=C(O)C(F)(F)F.O=C(O)C(F)(F)F (stereo not given) | 101.6
7 | CCN(CC)CCNC(=O)c1ccc(Cl)c(NS(C)(=O)=O)c1 | -1.52
8 | O=C(c1ccc2sccc2c1)N1CCC(C(=O)O)(n2ccnc2)CC1 | -1.881
9 | CC(C)=CCCC1(C)C=Cc2c(cc(C)n(CCC(=O)O)c2=O)O1 (stereo not given) | 110.1
10 | COc1ccccc1OCc1cc(C(=O)N2CCOCC2CO)n[nH]1 (stereo not given) | -19.45
11 | O=C(O)C(F)(F)F.O=C(O)C(F)(F)F.O=C(O)[C@]12CCCN(Cc3ccncc3)C[C@H]1CN(c1ncccn1)C2 | 1.194
12 | CCOCCN1CCN(CCOC)CC1C (stereo not given) | -2.366
13 | Cc1ccc(S(=O)(=O)N2CCN(CCCn3ccnc3)CC2)cc1 | -7.959
14 | CN(C)C[C@H]1C[C@@H](CO)CN(C(=O)c2cc(=O)[nH]c3cc(F)ccc23)C1 | -10.33
15 | Oc1cc(-c2cccs2)nc(C2CCCN(CC3=CCCOC3)C2)n1 (stereo not given) | 158.9
16 | CC(=O)N1CCC2(C1)c1ccccc1S(=O)(=O)N2Cc1ccccc1 (stereo not given) | 103.8
17 | CCc1ccc(C(NCC(N)=O)C(C)(C)C)o1 (stereo not given) | -15.62
18 | Cc1ccc(Oc2ncccc2CNC2Cc3ccccc3C2)cn1 | 12.49
19 | CC1CCN(S(=O)(=O)NC2CCCCNC2=O)CC1 (stereo not given) | 36.47
20 | O=C(CS(=O)(=O)c1ccc(Cl)cc1)NC1CCCc2ccccc21 (stereo not given) | 1.396
21 | FC(F)(F)c1cccc(C2(CNCc3cc[nH]c3)CCOCC2)c1 | 2.692
22 | CC(=O)NCCC(=O)NCc1cccnc1-n1cnc2ccccc21 | -3.508

Row | SMILES | Percent Effect [%]
23 | O=C1COC2(CCN(Cc3ccncc3)CC2)CN1CC1CC1 | -5.616
24 | CNC(=O)[C@H]1C[C@@H]2CN(C(=O)c3occc3C)C[C@@H]2N1S(C)(=O)=O | 100.3
25 | CN(C)C(CNCc1nc(-c2ccsc2)no1)c1cccc(F)c1 (stereo not given) | 29.87
26 | Cc1cccc(CN2Cc3[nH]nc(COCc4nccs4)c3C2)n1.O=C(O)C(F)(F)F | -5.307
27 | Cc1cncc(C2CCN(C(=O)c3ccc(-n4cccn4)nc3)CC2)n1 | 157.3
28 | Fc1ccc(CC2CCN(Cc3cscn3)CC2)cc1 | 6.196
29 | N#Cc1ccc(CNC(=O)NC2CCN(CC(F)F)CC2)cc1 | 3.671
30 | COCC(=O)N[C@H](C)c1c(-c2ccc(Cl)cc2)noc1C(=O)O | -3.12
31 | O=C(N[C@@H]1CC[C@@H](N2CCCC2)[C@@H]1O)c1cc2ccccc2[nH]1 | 132.3
32 | O=C(NCC1(CO)CC1)c1nnn(-c2ccc(F)cc2)c1C1CC1 | -10.21
33 | COc1ccc(CNC(c2cccc(F)c2)c2cnn(C)c2)cc1 (stereo not given) | 4.131
34 | CC(=O)NCC1CCN(Cc2nc(C3CC3)no2)CC1 | 21.76
35 | CC(C)c1nccn1C(C)C(=O)NC1CCOCC1 (stereo not given) | -4.368
36 | Cc1cccc(CN2CCCC(O)(CNCc3cccc(F)c3)C2=O)c1 (stereo not given) | -1.044
37 | Cc1cc(C)n(-c2cncc(N3CCN(C(=O)CN(C)C)CC3)n2)n1 | -21.39
38 | CC(NC(=O)NC1CCN(Cc2ccncc2)CC1)c1ccccc1F (stereo not given) | -8.351
39 | O=C(NCCC(O)c1cccs1)c1ccc(Br)o1 (stereo not given) | -2.242
40 | CC(=O)N1CCC(c2nnc3ccc(C(=O)NCC(C)C)cn23)C1 (stereo not given) | -18.5
41 | COc1ccccc1CN1C(=O)O[C@@H]2CN(CC3CC3)C[C@@H]21 | 6.078
42 | CC(=O)Oc1ccnc(C(F)(F)F)c1C(C)=O | 6.517
43 | Cc1nccn1-c1ccc(CNC(=O)c2ccc([S+](C)[O-])cc2)cn1 (stereo not given) | 4.955
44 | O[C@H]1CN(Cc2c[nH]nc2-c2ccccc2)CC[C@@]12CCCO2 | 151.3

Row | SMILES | Percent Effect [%]
45 | Cc1cc(C)n(C2CN(CC(O)c3ccc(F)cc3)C2)n1 (stereo not given) | -3.479
46 | COCC(=O)N1CCN(S(=O)(=O)c2ccccc2)[C@@H](C(=O)OC)C1 | 2.651
47 | CCn1cnnc1C1CCN(C(=O)c2cc(OC)ccc2OC)CC1 | 101
48 | CN(C)CCO[C@@H]1CC[C@H]2[C@H]1OCCN2C(=O)c1ccccc1F | 79.95
49 | CCOc1ccccc1C(=O)N1CCCC(c2nccn2CCOC)C1 (stereo not given) | -0.2171
50 | CCCNC(=O)CNc1cc(C(=O)N2CCSCC2)ccc1C | -10.89
51 | CC(C)C(=O)N1CCC(c2nc3ccccn3c2NC(C)(C)C)CC1 | 120.3
52 | CS(=O)(=O)c1nnc(NC(=O)CCc2cccs2)[nH]1 | 5.426
53 | CCCS(=O)(=O)NC(=O)c1ccc(CC)o1 | -1.389
54 | NC(=O)N1CCCN(C(=O)Nc2cc(-n3cccc3)ccc2F)CC1 | -14.58
55 | Cc1ccccc1OC1CCN(S(=O)(=O)c2c(C)n[nH]c2C)CC1 | 120.4
56 | COCC(O)CN1CCC(NC(=O)c2cccc(C)c2)CC1 (stereo not given) | -8.408
57 | COC(=O)C(C)NCc1ccc2[nH]c(C)c(C)c2c1 (stereo not given) | -1.475
58 | CN(C)c1nc2c(c(=O)[nH]1)CCN(C(=O)c1cccc3nccnc13)C2 | 3.463
59 | O=C(C1CC1)N1CCC(c2nc(O)c3c(n2)CN(C2CCCC2)CC3)C1 (stereo not given) | 78.69
60 | CC(C)Oc1ncccc1CNC(=O)N1CCC1c1ccccc1 (stereo not given) | -10.96
61 | CC1=C(C(=O)N2CCOC(Cc3cccc(C(F)(F)F)c3)C2)OCCO1 (stereo not given) | -4.78
62 | CC(C)NC(=O)N1CCc2ncnc(-c3ccncc3)c2CC1.O=C(O)C(F)(F)F | 129.4
63 | CCOc1ccccc1OC1CCN(Cc2ccn(C)c(=O)c2)CC1 | 96.61
64 | CN(C)C(=O)N1CCn2nc(CNC(=O)CCc3ccccn3)cc2C1 | 5.444
65 | CC(C)c1cc(C(=O)N2CCNCC2C(=O)NCc2ccncc2)on1 (stereo not given) | -12.97
66 | COCCNc1c(-c2ccc(Cl)cc2)c(=O)c1=O | 106.9

Row | SMILES | Percent Effect [%]
67 | O=C(O)c1cccnc1CN1CCCC1CCc1ccccc1 (stereo not given) | 101.7
68 | COc1c(C2CCCN2C(=O)c2ccoc2)c(C)nn1C (stereo not given) | 3.459
69 | Cc1csc(CNC(=O)NCC(O)c2ccccc2)n1 (stereo not given) | 14.77
70 | COc1ccccc1CNC1(CCO)CCOCC1 | 8.279
71 | CCc1nnc(CN2CCC(N3CCN(CC)C3=O)CC2)o1 | 119.1
72 | CN(CC1CCCN(S(C)(=O)=O)C1)c1cnn(C)c1 (stereo not given) | 7.496
73 | Cc1cccc(N2Cc3c(NC4CCCC4)ncnc3N(C)CC2=O)c1 | 95.74
74 | NC(=O)CSc1ccccc1NC(=O)C1CCCC1 | 99.94
75 | c1ccc2c(c1)CC(n1ccnc1-c1cc3n(n1)CCNC3)CO2 (stereo not given) | 0.8243
76 | O=C(O)C(F)(F)F.O=C(O)C(F)(F)F.O=c1ccc2c(n1Cc1ccncc1)CCN(Cc1ccoc1)CC2 | 96.18
77 | CNC(=O)Cc1ccccc1NC(=O)C1CCN(C2CCCCC2)C1 (stereo not given) | -1.289
78 | CNCC(=O)Nc1cccc(-c2cnc(NCCS(C)(=O)=O)nc2)c1 | 116.8
79 | CCOCC1CN(CC2CCC2)Cc2nnn(CC3CC3)c21 (stereo not given) | 111.4
80 | O=C(O)C(F)(F)F.O[C@@H]1CCN(CC2CCOC2)[C@H]1Cc1ccccc1 (stereo not given in full) | -6.584
81 | CCC1(c2ccc(NS(=O)(=O)c3cccs3)cc2)CCC(=O)NC1=O (stereo not given) | 2.702
82 | COc1cc(Br)c(S(=O)(=O)NC(=O)C(C)OC)cc1OC (stereo not given) | 2.536
83 | CN(C)S(=O)(=O)N1CCCC(c2cccc(Cc3ccccc3)n2)C1 (stereo not given) | 7.511
84 | COc1c(C)cnc(CSc2nnc(C)s2)c1C | 6.724
85 | CCn1cc(CN2CCC(c3nnc(CN(C)C)n3CC)CC2)cn1 | -1.722
86 | COc1ccc(Br)cc1SCCS(C)(=O)=O | 106.5
87 | CC(C)(C)c1n[nH]c(C2CN(C(=O)c3cnc[nH]3)CCO2)n1 (stereo not given) | 97.58
88 | CC(=O)c1cccc(OCC(=O)NS(=O)(=O)c2ccc(C)s2)c1 | 0.05865

Row | SMILES | Percent Effect [%]
89 | CC(C)N1CCC(C(=O)NC[C@H]2CCc3ccccc3O2)CC1 | -3.949
90 | Cc1ccccc1C(C(=O)NCCN1CCC(CO)CC1)N(C)C (stereo not given) | -0.033
91 | Cc1ccc(C(=O)N2CCC(Oc3ccc(F)cc3F)CC2)c(=O)[nH]1 | -17.81
92 | CC(C)Cn1cnnc1C1CCCN1C(=O)c1ccc(F)cc1F (stereo not given) | -3.293
93 | CCc1nc(COc2ccc(OCc3cnn(C)c3)cc2)no1 | -33.42
94 | CCc1ncc2c(n1)CN(CC(=O)Nc1nnc(C)s1)CC2 | -0.5205
95 | COCC1CN(Cc2cc(C)on2)Cc2cnn(C)c21.O=C(O)C(F)(F)F.O=C(O)C(F)(F)F (stereo not given) | -1.756
96 | Cc1c(Br)cccc1CSc1nnc(CO)n1C | 11.11
97 | CCCc1nc(CN2CCOC(Cn3cncn3)C2)cs1 (stereo not given) | 112.9
98 | O=C(O)C(F)(F)F.O=C(O)C(F)(F)F.O=C(O)C(F)(F)F.c1cncc(CN2CC[C@@H]3[C@@H]2CCN3Cc2ccc3c(c2)OCO3)c1 | -20.95
99 | CNC(=O)CS(=O)(=O)C1CCN(S(=O)(=O)c2cccc(Cl)c2C)CC1 | -17.28
100 | O=C(O)c1c(Cl)ncn1-c1ccccc1 | 76.14
101 | CN(CC(=O)N1CC(C)(C)[C@](O)(C2CC2)C1)Cc1ccncc1 | -13.6
102 | O=C(O)C(F)(F)F.c1nc2c(c(NC3CCC3)n1)CCNCC2 | -15.15
103 | CCN1CCC2(CN(C(C)=O)CC23CCN(CC2CC2)CC3)C1=O.O=C(O)C(F)(F)F (stereo not given) | -51.48
104 | CCC1CN(C(=O)COc2ccc(C)nc2)CCO1 (stereo not given) | -3.761
105 | Cn1cnc(S(=O)(=O)NCCCN2CCCC2=O)c1Cl | 106
106 | CC(=O)Nc1ccc(CN2CCCC(c3cc4ncccc4[nH]3)C2)cc1 (stereo not given) | 130.8
107 | Cc1ccc(C2CCCCCN2Cc2cn(C)nc2C)s1 (stereo not given) | 10.12
108 | CC(C)OCCN1CCN(C(=O)c2cccc(-n3cccn3)n2)CC1 | -4.895
109 | Cc1cnc(N2C[C@@H]3CN(Cc4ccco4)CCC[C@]3(C(=O)O)C2)nc1.O=C(O)C(F)(F)F | 5.679
110 | COCCN(C(=O)c1nc(-c2ccco2)sc1C)C1CC1 | 4.119

Reference: ChEMBL document CHEMBL3988442, “University of Dundee, Small-Polar-MMV Screening Library” (2021)
